Assay results published in PubChem BioAssay (NCATS).
Inconclusive results are not listed. A call without a number means that no potency is given here. Active and inactive are the calls of the source. Calls follow the shape of the dose curve; as a rule, active = well fitted inhibition curve with a large enough effect; inconclusive = small, poorly fitted or top-dose-only effect; inactive = flat fitted curve, though single readings scatter.

Legend:
Test in all cases: qHTS profiling for inhibitors of Plasmodium falciparum proliferation (AID 504749); also: nearly all actives have a fitted effect of over 60% in size
Details in all cases: P. falciparum in erythrocytes, SYBR Green DNA, 72 h; series mostly up to 28.7 µM
[1] = tested on: 3D7
Outline: (§1)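 SYBR Green fluorescence of parasite DNA, read after lysis and overnight dark incubation, measured growth over 72 h in erythrocyte culture at 0.3% parasitemia and 2.5% hematocrit. Data normalised to DMSO and 0.29 uM artemisinin, with plate-drift correction.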

[2] = tested on: CP185
Outline: as §1

[3] = tested on: CP203
Outline: as §1

[4] = tested on: CP211
Outline: as §1

[5] = tested on: CP217
Outline: as §1

[6] = tested on: CP250
Outline: as §1

[7] = tested on: CP252
Outline: as §1

[8] = tested on: CP262
Outline: as §1

[9] = tested on: CP291
Outline: as §1

[10] = tested on: CP305
Outline: as §1

[11] = tested on: CP315
Outline: as §1

[12] = tested on: CP335
Outline: as §1

[13] = tested on: DIV30
Outline: as §1

[14] = tested on: Dd2
Outline: as §1

[15] = tested on: ECU
Outline: as §1

[16] = tested on: HB3
Outline: as §1

[17] = tested on: N140
Outline: as §1

[18] = tested on: CP256
Outline: as §1

[19] = tested on: CP265
Outline: as §1

[20] = tested on: TAB113
Outline: as §1
Potency is read from the fitted curve at half-maximal effect.

Structure (SMILES)	Potency [1]	Potency [2]	Potency [3]	Potency [4]	Potency [5]	Potency [6]	Potency [7]	Potency [8]	Potency [9]	Potency [10]	Potency [11]	Potency [12]	Potency [13]	Potency [14]	Potency [15]	Potency [16]	Potency [17]	Potency [18]	Potency [19]	Potency [20]
CC(C)=CC1C(C(=O)OCc2coc(Cc3ccccc3)c2)C1(C)C (configuration not stated)	inactive	inactive	inactive	inactive	inactive	inactive	inactive	inactive	inactive	inactive	inactive	inactive	inactive	inactive	inactive	inactive	inactive	–	–	–
O=C1CC2OCC=C3CN4CC[C@]56c7ccccc7N1C5C2[C@H]3C[C@H]46 (some centres not stated)	inactive	–	–	–	–	–	–	–	–	–	–	5360 nM (active)	–	11200 nM (active)	–	inactive	–	8910 nM (active)	–	–
CC(=O)[C@H]1CC[C@H]2C3CC[C@H]4C[C@H](O)CC[C@]4(C)C3CC[C@]12C (some centres not stated)	inactive	inactive	inactive	inactive	inactive	inactive	inactive	inactive	inactive	inactive	inactive	inactive	inactive	inactive	inactive	inactive	inactive	inactive	inactive	inactive
C[C@@H](N)[C@@H](O)c1ccc(O)c(O)c1	inactive	inactive	inactive	inactive	inactive	inactive	inactive	inactive	inactive	inactive	inactive	inactive	inactive	inactive	inactive	inactive	inactive	inactive	inactive	inactive
COC(=O)C1C(OC(=O)c2ccccc2)CC2CCC1N2C (configuration not stated)	inactive	inactive	inactive	inactive	inactive	inactive	inactive	inactive	inactive	inactive	inactive	inactive	inactive	inactive	inactive	inactive	inactive	inactive	inactive	inactive
CN(C)C1C(=O)C(C(N)=O)C(=O)C2(O)C(=O)C3C(=O)c4c(O)cccc4C(C)(O)C3C(O)C12 (configuration not stated)	–	inactive	inactive	inactive	inactive	inactive	inactive	inactive	–	inactive	–	6010 nM (active)	–	3550 nM (active)	inactive	–	inactive	inactive	inactive	inactive
CCCCCCC(=O)O[C@H]1CC[C@H]2[C@@H]3CCC4CC(=O)C=C(C)[C@]4(C)[C@H]3CC[C@]12C (some centres not stated)	11200 nM (active)	inactive	inactive	inactive	inactive	inactive	inactive	inactive	inactive	inactive	inactive	8490 nM (active)	inactive	–	inactive	11200 nM (active)	inactive	inactive	inactive	inactive
COC(C(=O)C(O)C(C)O)C1Cc2cc3cc(OC4CC(OC5CC(O)C(OC)C(C)O5)C(OC(C)=O)C(C)O4)c(C)c(O)c3c(O)c2C(=O)C1OC1CC(OC2CC(OC3CC(C)(O)C(OC(C)=O)C(C)O3)C(O)C(C)O2)C(O)C(C)O1 (configuration not stated)	631 nM (active)	1260 nM (active)	4780 nM (active)	–	1780 nM (active)	2000 nM (active)	2000 nM (active)	3380 nM (active)	2130 nM (active)	2390 nM (active)	–	338 nM (active)	–	178 nM (active)	1000 nM (active)	355 nM (active)	1000 nM (active)	2510 nM (active)	2240 nM (active)	708 nM (active)
CN(C)[C@@H](Cc1ccccc1)c1ccccc1	inactive	inactive	inactive	inactive	inactive	inactive	inactive	inactive	inactive	inactive	inactive	inactive	inactive	10000 nM (active)	inactive	inactive	inactive	inactive	inactive	inactive
CC(CO)NC(=O)C1C=C2c3cccc4[nH]cc(c34)CC2N(C)C1 (configuration not stated)	inactive	inactive	inactive	inactive	inactive	inactive	inactive	inactive	inactive	inactive	inactive	inactive	inactive	inactive	inactive	inactive	inactive	inactive	inactive	inactive
O=[N+]([O-])OC1CO[C@H]2C(O[N+](=O)[O-])COC12 (some centres not stated)	inactive	inactive	inactive	inactive	inactive	inactive	inactive	inactive	inactive	inactive	inactive	inactive	inactive	inactive	inactive	inactive	inactive	inactive	inactive	inactive
C=C1CC2C(CC[C@]3(C)C(=O)CCC23)[C@]2(C)C=CC(=O)C=C12 (some centres not stated)	inactive	inactive	inactive	inactive	inactive	inactive	inactive	inactive	inactive	inactive	inactive	–	inactive	inactive	inactive	inactive	inactive	inactive	inactive	inactive
